Only some compounds are listed: those with a hit (about 19% of all), similar ones and a draw of the others.
TDP1 cell CPT: DT40-hTDP1 cell growth loss with CPT; chicken DT40 Tdp1-/-;hTDP1 cells + 20 nM CPT, ATP luminescence, 48 h; Potency, µM (highest dose often 46.2 µM), for the others: at the highest dose activity change, negative = growth inhibition, most hits filed as inhibitors; 12% of 420,000 active; also: potency is read from the fitted curve at half-maximal effect; nearly all actives have a fitted effect of over 55% in size
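Cell growth measured by CellTiter-Glo luminescence after a minimum 48 h, 37 C compound exposure with 20 nM CPT in Tdp1-knockout DT40 cells stably expressing hTDP1, seeded 400/well; qHTS titration format.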
IL1B secr inh: inflammasome signaling inhibition, IL-1 beta readout; THP-1 LPS/ATP IL-1B secretion, AlphaLISA, 16 h; active compounds read low; activity change, % at 57.5 µM; 4.7% of 360,000 active; in the data active = activity change below about -50%; inconclusive = mostly about -30% to -49%
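THP-1 cells pretreated 1 hr with compounds (up to 57.5 uM final), then stimulated with LPS (250 ng/mL final) plus ATP (1.25 mM final); secreted IL-1B measured by AlphaLISA after 16 hr, decreased signal indicating inhibition.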
TDP1 cell noCPT: qHTS for Inhibitors of human tyrosyl-DNA phosphodiesterase 1 (TDP1): qHTS in cells in absence of CPT | DT40 Tdp1-/- hTDP1 cells, no CPT, ATP luminescence, 48 h | Potency, µM (doses to about 46.2 µM), inactives show at the top dose activity change, negative = growth inhibition, most hits filed as inhibitors | 15% of 420,000 active; also: potency is read from the fitted curve at half-maximal effect; nearly all actives have a fitted effect of over 55% in size
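Readout: luminescence from CellTiter-Glo after 30 min in the dark at RT. Cells: DT40 Tdp1-/- with stable hTDP1, 400/well. Exposure: compounds alone, ≥48 hr, 37 °C.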
HT1080 IDH1KD tx: toxicity to HT-1080 IDH1 knockdown cells (counter line) | HT-1080 IDH1 knockdown viability, ATP luminescence, 48 h | AID 686971 | Potency, µM (top dose mostly 46.1 µM), for inactives: at the highest dose activity, negative = toxicity, most hits filed as cytotoxic | 2% of 360,000 active;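 also: potency is read from the fitted curve at half-maximal effect; 0% = DMSO wells and -100% = cell-free medium wells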
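After a 2 h attachment period, IDH1KD HT-1080 cells took pin-transferred compound for 48 h at 37 °C; ATP-based luminescence after 10 min room-temperature reagent incubation reported viability.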
HT1080-NT tox: kills 2HG-producing HT-1080-NT fibrosarcoma cells; HT-1080-NT fibrosarcoma viability, CellTiter-Glo ATP luminescence, 48 h; Potency, µM (highest dose often 46.1 µM), for inactives: at the top dose activity, negative = less viability, actives largely listed as cytotoxic; 1.6% of 360,000 active; AID 686970;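 also: NT is the 2HG producing partner of a matched IDH1 knockdown line; potency is read from the fitted curve at half-maximal effect; 0% = DMSO-treated cells and -100% = media-only wells without cells; nearly all actives have a fitted effect of over 55% in size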
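Toxicity toward the 2HG-producing NT line was scored as %Activity, normalised to DMSO and no-cell wells, from CellTiter-Glo luminescence after 48 hours' treatment.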
Numbers without * were called inactive; i = inactive; ? = inconclusive; nt = no result shown; [ ] = dose if it differs, or a comment. Unless noted, calls follow the shape of the dose curve; as a rule, active = well fitted curve in the direction sought with a large enough effect; inconclusive = small, poorly fitted or top-dose-only effect, or another doubt; inactive = no such curve, though single readings can be large; an effect the other way counts as inactive or inconclusive. Unless noted, % is scaled to controls: 0 for no effect and ±100 for the full control effect.

SMILES | TDP1 cell CPT | IL1B secr inh | TDP1 cell noCPT | HT1080 IDH1KD tx | HT1080-NT tox
CCCN(C(=O)CCNC(=O)Cn1cnc2ccccc2c1=O)c1cccc(Cl)c1 | 10% | 2 | -32% | -3% | -8%
Oc1cc2c(cc1CN1CCc3ccccc3C1)OCO2 | ? | -22 | ? | -2% | -3%
C=CCn1c(SCc2c(C)noc2C)nc2cc(C(=O)O)ccc2c1=O | ? | 31 | ? | 7.1µM* | 6.3µM*
CS(=O)(=O)N1CCC[C@@]2(CCN(c3ccccc3)C2)C1 | -5% | nt | ? | nt | nt
O=C1CN(C(=O)c2ccc(S(=O)(=O)N3CCCC3)cc2)C(c2ccc(F)cc2)c2cc(Br)ccc2N1 (stereo unspecified) | ? | nt | 18µM* | nt | nt
CN(C)CCNC(=O)Cc1ccc(NC(=O)N2CCCCc3ccccc32)cc1 | -9% | nt | -9% | nt | nt
OC(c1ccc(CN2CCCCC2)cc1)c1ncc(-c2ccccc2)[nH]1 (stereo unspecified) | 5% | -2 | -14% | ? | -5%
Cc1csc(Nc2nc(N)c(C(=O)Nc3cc(Cl)ccc3F)o2)n1 | ? | 3 | ? | ? | ?
COc1ccc(CN(C)C(=O)c2ccccc2Sc2ccccc2C#N)cc1OC | 16µM* | ? | ? | -26% | -4%
NS(=O)(=O)c1ccc(NC(=O)c2cnn3c2NC(=C2CC2)C=C3C(F)F)cc1 | -27% | nt | -7% | nt | nt
CCN1CCN(CCOc2cccc(Cl)c2Cl)CC1 | ? | 2 | ? | -12% | -13%
CCCOc1ccc(CNC(=O)CN2C(=O)c3cccnc3Oc3ccc(C)cc32)cc1 | 23µM* | nt | ? | nt | nt
CCc1cccc2c(C(=O)CN3C(=O)NC(C)(c4cccc5ccccc45)C3=O)c[nH]c12 (stereo unspecified) | ? | 28 | ? | 15µM* | ?
Cc1cccc(C)c1NC(=O)CNC(=O)C(NC(=O)c1ccc(C(C)(C)C)cc1)C(C)C (stereo unspecified) | ? | -6 | 21µM* | -4% | -7%
Cc1cccc(C)c1OCc1nc2c3cnn(-c4ccccc4Br)c3ncn2n1 | 10µM* | nt | ? | nt | nt
COc1ccc(-c2noc(C3CCCN(C(=O)c4ccc(C)cc4)C3)n2)cc1 (stereo unspecified) | 23µM* | -70* | 23µM* | 16µM* | ?
CC1Cc2ccccc2N1C(=O)COC(=O)c1cccc(Br)c1 (stereo unspecified) | -18% | 9 | 18% | 3% | 11%
CCc1nc2ccc(C(=O)NCCOc3ccc(OC)cc3)cn2c1N(CC)Cc1ccc(OC)c(OC)c1 | 21µM* | ? | 21µM* | -10% | -29%
Cc1ccc(Cl)cc1N1CCN(C(=O)c2cc(S(=O)(=O)N3CCCC3)cn2C)CC1 | 16µM* | nt | 23µM* | nt | nt
COc1ccc2[nH]c(C)c(C(=O)CN3CCN(C/C=C/c4ccccc4)CC3)c2c1 | 18µM* | ? | ? | -1% | -1%
Cc1cccc(-c2noc(CN(C)C(=O)COc3ccccc3)n2)c1 | ? | 35 | ? | -13% | -2%
CSc1ccccc1C(=O)NCCCn1ccnc1 | -3% | 16 | 11% | 21% | 9%
Cc1ccc(NC(=O)c2cc(S(=O)(=O)N3CCCCCC3)ccc2F)cc1F | 8.2µM* | nt | ? | nt | nt
O=C(Nc1ccccc1N1CCOCC1)c1ccc(Br)o1 | 21µM* | -10 | 23µM* | 11% | -8%
O=C(N/N=C/C=C\c1ccccc1[N+](=O)[O-])c1ccncc1 | ? | -7 | ? | 18% | 8%
SMILES | TDP1 cell CPT | IL1B secr inh | TDP1 cell noCPT | HT1080 IDH1KD tx | HT1080-NT tox
Fc1ccc(/C=N/NC(=S)NCCc2ccccc2)cc1F | ? | 41 | ? | -8% | -15%
CCC(Sc1nnc2c3ccccc3n(CC)c2n1)C(=O)Nc1ccc(NC(C)=O)cc1 (stereo unspecified) | ? | nt | 21µM* | nt | nt
CCOC(=O)c1c(S(=O)(=O)N2CCC(C(=O)N3CCN(c4ccc(F)cc4)CC3)CC2)c(C)n(C)c1C | -18% | nt | -29% | nt | nt
CCNC(=O)C[C@@H]1CC[C@@H]2NC[C@@H](O)COC[C@H]2O1 | -3% | 9 | -1% | 24% | 16%
O=C(Cc1ccc(Cl)cc1)Nc1ccccc1N1CCOCC1 | ? | 11 | 16µM* | 2% | 1%
CC(O)(c1cccnc1)c1nc(-c2cccc(C(F)(F)F)c2)cs1 (stereo unspecified) | 18µM* | -7 | 15µM* | ? | 23µM*
C[C@H]1C(O)[C@@]23CCC4C5(C=[N+](CCO)C[C@]4(C)CCC5)C2C[C@@H]1C3 (stereo partly specified) | -3%[9.04 µM] | nt | -11%[9.04 µM] | nt | nt
CCN(CC(=O)NCc1ccc(Cl)cc1)C(=O)c1cc(S(=O)(=O)NCc2ccccc2)ccc1C | ? | -11 | 21µM* | -2% | -3%
CCOc1ccc(Nc2ncnc3c2cnn3C)cc1 | ? | -7 | ? | 1% | 11%
S=c1nc(Cc2ccccc2)[nH]c2ccccc12 | 26µM* | 24 | ? | -1% | 9%
Cc1ccc(/C=C(\C#N)C(=O)N2CCCC2)c(C)c1 | -10% | -87* | ? | ? | 0%
O=C(O)c1cc(Cl)c(Cl)cc1C(=O)Nc1cccc2cccnc12 | -13% | 0 | -27% | -3% | -2%
NC(Cc1ccc(Cl)cc1)c1csc(Nc2ccc(S(N)(=O)=O)cc2)n1 (stereo unspecified) | 15µM* | ? | 9.2µM* | ? | ?
COc1ccc(S(=O)(=O)NC(=O)C2(C)CCN2C(=O)Cc2ccc(C(C)(C)C)cc2)cc1 (stereo unspecified) | -1% | 30 | -13% | 2% | 11%
O=C(NCCS(=O)(=O)N1CCN(c2ccccc2F)CC1)c1ccc(F)c(F)c1 | ? | 6 | ? | 1% | 0%
Cc1ccc(C)c(N2CCN(C(=O)C3CCCN(Cc4nc(-c5cccc(Cl)c5)oc4C)C3)CC2)c1 (stereo unspecified) | ? | nt | -7% | nt | nt
COc1ccc(CNC(=O)C[C@H]2C[C@H](C(=O)N(C(C)C)C(C)C)[C@@]3(C)c4[nH]c5cc(-c6ccco6)ccc5c4CCN3C2=O)cc1OC | 18µM* | -20 | ? | -21% | -18%
NC(=O)c1cccc(-c2cnc(N)c(C(=O)c3cccnc3)n2)c1 | 2.3µM* | -95* | 9.2µM* | -25% | -19%
O=C(c1cncc(Br)c1)N1CCN(S(=O)(=O)c2ccc3ccccc3c2)CC1 | -11% | -13 | -10% | 1% | 8%
CCCCc1c(C)[nH]c2c(OC)cccc2c1=S | -7% | nt | ? | nt | nt
N#Cc1cc2ccc(N3CCOCC3)cc2cc1C#N | 7.3µM* | 31 | 12µM* | ? | -13%
Cc1cc(C)cc(NC(=O)c2sc3nc(-c4ccccc4)cn3c2C)c1 | 15µM* | nt | 12µM* | nt | nt
